# SMN2 splice enh – increases expression of the SMN2 splice variant; Potency, µM (top dose mostly 46.1 µM), actives largely listed as activators; HEK293 SMN2-luciferase splicing reporter, luminescence, 30-36 h; 210,000 tested, 2.8% active; also: nearly all actives have a fitted effect of over 55% in size
#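 HEK293 cells carry an SMN2 minigene-luciferase reporter in which exon 7 inclusion puts luciferase in frame. Cells were seeded at 2000 cells/well, attached for 10-12 hours, then exposed to compounds for 30-36 hours at 37C before ONE-Glo luminescence.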
# FLuc counter – firefly luciferase modulation, counter-screen for miR-21 project. P08659. purified FLuc, Km substrates, luminescence inhibition. Potency, µM (titrated, usually from 57.5 µM), actives largely listed as inhibitors. 360,000 tested, 6.9% active; also: nearly all actives have a fitted effect of over 55% in size
# Target sequence (P08659 whole entry, looked up): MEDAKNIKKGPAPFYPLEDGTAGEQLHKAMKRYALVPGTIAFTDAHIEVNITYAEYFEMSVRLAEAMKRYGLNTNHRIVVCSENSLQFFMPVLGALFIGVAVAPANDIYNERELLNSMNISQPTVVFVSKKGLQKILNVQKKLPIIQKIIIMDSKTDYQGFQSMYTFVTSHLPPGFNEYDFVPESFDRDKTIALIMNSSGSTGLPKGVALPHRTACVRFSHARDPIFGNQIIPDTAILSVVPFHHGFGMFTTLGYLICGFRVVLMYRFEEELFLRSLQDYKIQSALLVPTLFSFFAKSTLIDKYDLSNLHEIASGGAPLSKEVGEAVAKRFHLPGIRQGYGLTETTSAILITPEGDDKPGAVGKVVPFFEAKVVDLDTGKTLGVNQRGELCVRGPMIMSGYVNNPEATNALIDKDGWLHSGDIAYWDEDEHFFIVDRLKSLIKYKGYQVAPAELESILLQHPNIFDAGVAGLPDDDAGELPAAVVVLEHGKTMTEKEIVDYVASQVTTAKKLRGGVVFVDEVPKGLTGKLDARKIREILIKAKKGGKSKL
#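 Purified P. pyralis luciferase, 10 nM final, with Km-level 10 uM D-luciferin and 10 uM ATP in 50 mM Tris acetate pH 7.5, 10 mM Mg acetate, 0.01% Tween-20, 0.05% BSA; 6-point qHTS titration about 60 µM downward; luminescence read.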
# NPC1 promoter act – activators of NPC1 promoter; Huh7 NPC1 promoter luciferase reporter, 24 h; Potency, µM (doses to about 9.22 µM), hits mostly activators; 320,000 tested, 2.4% active; AID 485313; also: nearly all actives have a fitted effect of over 60% in size
#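 In 1536-well qHTS, Huh7 cells harboring an NPC1 promoter–luciferase construct received compound for 24 h; activation was quantified by luminescence following luciferase reagent addition.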
# Rab9 promoter act – Rab9 promoter activation; 320,000 tested, 2.8% active; AID 485297; Huh7 Rab9 promoter-luciferase reporter, luminescence, 24 h; Potency, µM (series often up to 9.22 µM), actives largely listed as activators; also: nearly all actives have a fitted effect of over 60% in size
#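 Cell-based reporter: Huh7 stable for Rab9 promoter-driven luciferase, plated in reduced-serum medium with 10% FBS at 1500 cells/well, compound-treated 24 h at 37 °C, luminescence read after 10 min reagent.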
# ELG1 genotoxic – genotoxicity induction in ELG1-luciferase HEK293T cells. HEK293T ELG1-luciferase reporter, luminescence, 16 h. Potency, µM (doses to about 46 µM), most hits filed as activators. 330,000 tested, 1.3% active; also: nearly all actives have a fitted effect of over 60% in size
#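 HEK293T cells expressing luciferase-tagged ELG1 were exposed to compound or DMSO vehicle for 16 hr at 37 °C and 5% CO2. Luciferase activity was then measured with ONE-Glo after 30 min at room temperature.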
# A number is an active result; – = inactive; ? = inconclusive; · = no result shown; [ ] = dose if it differs, or a comment. Shown are actives, neighbours in structure and some others; about 7.4% of the full set was active somewhere. Calls follow the shape of the dose curve; as a rule, active = well fitted curve in the direction sought with a large enough effect; inconclusive = small, poorly fitted or top-dose-only effect, or another doubt; inactive = no such curve, though single readings can be large; an effect the other way counts as inactive or inconclusive.
SMILES,SMN2 splice enh,FLuc counter,NPC1 promoter act,Rab9 promoter act,ELG1 genotoxic
Cc1ccc(-n2nc(CO)c(C(=O)NCc3cccs3)n2)cc1,–,–,·,·,·
COc1ccccc1N1C(=NC(=O)COc2ccccc2)SC2CS(=O)(=O)CC21 (stereo unspecified),·,–,–,–,–
Cn1nc(C(F)(F)F)c(-c2ccc(Br)cc2)c1NC(=O)c1ccco1,·,–,–,–,–
O=C(CSCc1ccc(Cl)cc1Cl)Nc1ccccc1C(=O)Nc1ccc(C(=O)O)cc1,–,19µM,–,–,–
CC(C)(C)OC(=O)C[C@@H]1C/C=C\C[C@@H](CC(=O)N[C@H](CO)Cc2ccccc2)C(=O)NC[C@H](c2ccccc2)OC1=O,·,·,·,·,–
O=C(Cc1cccs1)NNC(=S)NC(=O)c1ccccc1,–,–,–,–,–
Cc1ccc(-c2cc(C(=O)NCCCn3ccnc3)c3cc(Br)ccc3n2)o1,–,15µM,–,–,–
CCOc1ccc(NC(=O)COc2ccccc2)c([N+](=O)[O-])c1,?,3.01µM,?,3.55µM,?
Cc1cccc(-c2cc(C(=O)NCCCn3ccnc3)c3ccccc3n2)c1,–,15µM,–,–,–
CC(=O)OC(C(=O)c1ccccc1)c1ccccc1 (stereo unspecified),–,·,·,·,·
Cc1ccc2sc(-c3ccc(NC(=O)/C=C\C(=O)O)cc3)nc2c1,7.1µM,0.95µM,?,2.8µM,?
COc1c(Cl)cc(C(=O)Nc2cc(-c3nc4ccccc4[nH]3)ccc2C)cc1Cl,–,?,·,·,·
C/C(=N\OC(=O)c1ccccc1)c1cc(-c2ccc(Cl)cc2)no1,?,–,2.82µM,3.16µM,?
Cc1csc(-c2coc3cc(O)cc(C)c3c2=O)n1,?,9.5µM,?,?,21µM
COc1cccc(NC(=O)c2cc3ccccc3oc2=O)c1,·,0.24µM,1.4µM,2.5µM,0.92µM
Cc1nn(-c2ccccc2)c2c1C(c1ccccc1)C(C#N)=C(N)O2 (stereo unspecified),–,–,–,–,–
N#Cc1ccc(OCC(=O)NCC2COc3ccccc3O2)cc1 (stereo unspecified),·,–,–,–,–
Cc1cc(C(=O)CN2C(=O)c3ccccc3S2(=O)=O)c(C)n1-c1ccccc1,–,2.13µM,–,–,–
CN(C)S(=O)(=O)c1ccc(NC(=O)/C=C/c2ccccc2Cl)cc1,–,21.3µM,–,–,–
CN(CCCS(=O)(=O)[O-])c1ccc(/C=C/c2ccc3ccccc3[n+]2C)cc1,·,–,–,–,–
COc1ccc(OCc2cc(C(=O)NC(C)Cn3cncn3)no2)c(Cl)c1 (stereo unspecified),·,12µM,?,?,?
CC1CCCCC1NC(=O)/C=C/c1nc2ccccc2s1 (stereo unspecified),–,?,–,–,–
Cc1ccnc(NC(=O)c2ccc(N3C(=O)CCC3=O)cc2)c1,–,19µM,?,?,–
Cc1ccc(NC(=O)CSc2nc(N)c3cc4c(nc3n2)CCCC4)cc1,–,2.1µM,–,–,–
CCCOc1cccc(-c2cc(C(=O)NNC(=S)NCC)c3ccccc3n2)c1,–,0.757µM,–,?,–
SMILES,SMN2 splice enh,FLuc counter,NPC1 promoter act,Rab9 promoter act,ELG1 genotoxic
COc1cccc(C(=O)Nc2cccc(OCC(=O)c3ccccc3)c2)c1,–,12µM,–,–,–
O=C(c1cc2c(ccc3ccccc32)o1)N1CCN(c2ncc(C(F)(F)F)cc2Cl)CC1,–,–,–,–,–
Clc1cc(Cl)c(OCc2nc(-c3ccccn3)no2)cc1Cl,11µM,1.3µM,1.1µM,0.71µM,?
CCc1ccccc1N1C(=O)[C@@H]2Cc3ccccc3CN2C1=O,·,–,–,–,–
CCN(CC)CCNC(=O)c1ccc(CS(=O)(=O)c2ccc(Br)cc2)o1,–,–,–,–,–
COc1cc(SC)ccc1C(=O)Nc1ccccn1,·,0.477µM,0.794µM,0.794µM,?
Cc1ccc(C)c(Nc2nc(-c3cccnc3)cs2)c1,·,?,–,–[1.84 µM],–
COC(=O)C(C)N1C(=O)S/C(=C/c2cc(C)n(-c3ccccn3)c2C)C1=O (stereo unspecified),–,3µM,1.6µM,0.89µM,2.6µM
CCc1nnc(NC(=O)CSc2nc(-c3ccc(OC)cc3)ns2)s1,?,1.7µM,–,?,?
COc1cccc(Nc2nnc(SCn3nnc4ccccc4c3=O)s2)c1,–,–,–,–,–
COc1ccc(C(=O)/C=C/Nc2cccc(C)n2)cc1OC,13µM,3.8µM,2.2µM,2µM,?
COc1cccc2cc(C(=O)NCCc3ccccc3)c(=O)oc12,·,11µM,–,–,?
C/C(=N\NC(=O)c1cc(C)nc2ccccc12)c1cccs1,·,–,–,–,–
CCCCc1cc2c(cn1)=C(OC(=O)c1cccs1)C(C)(OC(=O)CC)C(=O)C=2 (stereo unspecified),–[9.22 µM],·,·,·,·
COc1cccc([C@@H]2Oc3ccc(Br)cc3C(=O)[C@H]2OC(=O)Nc2ccc(OC(F)F)cc2)c1,–,·,·,·,·
Cc1cc(/C=C2\SC(=O)N(C)C2=O)c(C)n1-c1ccc(O)cc1,·,0.477µM,0.447µM,0.199µM,0.651µM
Oc1ccc(Nc2ncnc3c2oc2ccccc23)cc1,·,15µM,?,?,?
CCSc1nn2c(=O)c3ccccc3nc2s1,14µM,19µM,3.5µM,2.5µM,5µM
COC(=O)C(C)Sc1ncnc2c1nnn2-c1ccc(F)cc1 (stereo unspecified),–,8.5µM,?,–,?
C(=N\Nc1nc(Nc2ccccc2)nc(Nc2ccccc2)n1)/c1cccnc1,–,?,–,–,–
CCOc1cc(/C=C(\C#N)C(=O)Nc2ccccc2[N+](=O)[O-])ccc1OCc1cccc2ccccc12,–,–,–,–,–
COc1ccc(-c2csc(NC(=O)c3c(C)noc3C)n2)cc1F,·,?,–,–,–
CCOC(=O)c1cnc(-n2nc(C)cc2C)nc1N(C)C,?,5.36µM,?,4.47µM,?
CCSc1nc2c([nH]c3ccccc32)c(=O)n1CC,·,–,·,·,·
CC(=O)N=Cc1c(C)c(C#N)c(=O)n(C)c1O,–,–,–,–,–
SMILES,SMN2 splice enh,FLuc counter,NPC1 promoter act,Rab9 promoter act,ELG1 genotoxic
COCc1cc(=O)[nH]c(Nc2nc(C)c3ccccc3n2)n1,–,–,–,–,–
NNC(=O)c1ccc(Cn2cccn2)o1,·,?,–,–,–
CN(C)C(=O)NC(O)C(Cl)Cl (stereo unspecified),–,–,–,–,–
CC1CCc2c(sc(/N=C/c3ccco3)c2C(N)=O)C1 (stereo unspecified),·,5.36µM,?,–,?
Brc1ccc(NC2=Nc3ccccc3CC2)cc1,10µM,3.8µM,3.2µM,?,–
CCOC(=O)c1oc2nc3c(cc2c1N)CCCC3,·,5.4µM,1.4µM,1.4µM,?
COc1ccccc1C(=O)Nc1nc(N)n(-c2ccccc2)n1,–,12µM,–,–,–
CCN(CC)c1ccc(/C=N/NC(=O)c2ccoc2C)c(O)c1,·,2.7µM,?,–,16µM
Cc1ccc(NC(=O)c2sc3nc4n(c(=O)c3c2C)CCCCC4)c(Br)c1,·,–,·,·,·
Cc1nc(N2CCOCC2)c2cc(-c3ccccc3)sc2n1,–,21µM,–,–,–
NC(=O)COc1cccc2cccnc12,–,–,–,–,–
